# From the supplement of paper PMC10849652
# About 8,800 targets were measured; listed, in parts, are those with a hit and a random draw of the rest. About 0.5% of all pairs of compound and target were hits. Values without a mark were called inactive.
# Compound: NCC(=O)Nc1ccc(-n2nc(C(F)(F)F)cc2-c2ccc3c(ccc4ccccc43)c2)cc1
# Test: log2 fold change, soluble protein after heating vs DMSO (PISA); higher = thermal stabilisation; K562 lysate, 10 uM; active = over 0.2 and 3.5 SD of the protein, either way, in both replicates (recomputed)
# Summary of the method: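 Values give the log-two fold change in thermal stability against solvent controls, from duplicates. Crude K562 extract at 1 mg/mL protein, made by dounce homogenisation in PBS pH 7.4 with 1 mM MgCl2, was treated with 10 μM compound for 30 min. After 3 min heating across 48°C-58°C, aliquots were pooled, adjusted to 0.5% NP-40 at 4°C and centrifuged at 21,000xg for 90 min. The supernatant was measured by TMTpro 16plex LC-MS/MS with channel sums equalised.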
# Chain of UniProt Q58FG1 (Q58FG1 whole entry, looked up): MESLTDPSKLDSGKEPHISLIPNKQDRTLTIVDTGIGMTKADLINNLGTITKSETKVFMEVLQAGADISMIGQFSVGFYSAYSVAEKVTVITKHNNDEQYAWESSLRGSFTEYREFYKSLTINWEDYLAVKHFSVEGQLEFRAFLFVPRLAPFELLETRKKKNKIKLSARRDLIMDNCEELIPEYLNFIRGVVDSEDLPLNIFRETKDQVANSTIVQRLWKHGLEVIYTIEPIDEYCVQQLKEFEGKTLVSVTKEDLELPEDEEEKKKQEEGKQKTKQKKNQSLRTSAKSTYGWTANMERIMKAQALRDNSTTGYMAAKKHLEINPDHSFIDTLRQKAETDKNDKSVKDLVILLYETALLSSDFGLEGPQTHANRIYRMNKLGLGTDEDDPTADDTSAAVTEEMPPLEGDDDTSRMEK
# Chain of UniProt P04792 (P04792 whole entry, looked up): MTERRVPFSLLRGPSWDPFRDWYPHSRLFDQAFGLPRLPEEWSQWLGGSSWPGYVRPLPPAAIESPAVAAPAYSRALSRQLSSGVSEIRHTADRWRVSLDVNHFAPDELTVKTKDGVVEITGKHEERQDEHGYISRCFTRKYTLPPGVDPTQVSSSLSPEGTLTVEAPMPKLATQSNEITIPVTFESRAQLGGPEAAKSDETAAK
# Chain of UniProt Q9BXW7 (Q9BXW7 whole entry, looked up): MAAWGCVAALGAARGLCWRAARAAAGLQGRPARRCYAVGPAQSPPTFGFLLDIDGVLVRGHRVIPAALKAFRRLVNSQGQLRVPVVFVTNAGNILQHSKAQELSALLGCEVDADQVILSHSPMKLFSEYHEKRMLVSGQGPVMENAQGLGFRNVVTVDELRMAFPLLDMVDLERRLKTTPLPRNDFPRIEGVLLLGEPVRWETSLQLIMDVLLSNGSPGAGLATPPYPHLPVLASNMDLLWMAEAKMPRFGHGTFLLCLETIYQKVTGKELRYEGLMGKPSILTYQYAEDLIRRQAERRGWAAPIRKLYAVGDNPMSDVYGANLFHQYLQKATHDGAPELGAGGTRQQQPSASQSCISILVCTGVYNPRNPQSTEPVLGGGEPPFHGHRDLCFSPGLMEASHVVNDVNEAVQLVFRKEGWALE
# Chain of UniProt P20839 (P20839 whole entry, looked up): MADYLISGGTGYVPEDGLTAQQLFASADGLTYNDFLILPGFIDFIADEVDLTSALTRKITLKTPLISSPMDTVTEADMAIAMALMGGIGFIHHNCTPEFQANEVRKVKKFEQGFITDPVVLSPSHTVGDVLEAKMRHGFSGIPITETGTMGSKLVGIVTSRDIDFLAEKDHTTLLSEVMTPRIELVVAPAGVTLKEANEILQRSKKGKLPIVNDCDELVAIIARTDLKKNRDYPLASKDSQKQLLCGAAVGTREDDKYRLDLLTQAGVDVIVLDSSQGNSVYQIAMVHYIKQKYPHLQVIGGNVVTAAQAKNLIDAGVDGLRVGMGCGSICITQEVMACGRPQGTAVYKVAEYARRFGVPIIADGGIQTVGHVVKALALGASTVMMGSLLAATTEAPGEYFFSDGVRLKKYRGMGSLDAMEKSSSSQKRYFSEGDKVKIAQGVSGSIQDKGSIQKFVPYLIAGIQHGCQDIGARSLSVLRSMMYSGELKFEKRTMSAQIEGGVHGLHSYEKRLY
# Chain of UniProt P09211 (P09211 whole entry, looked up): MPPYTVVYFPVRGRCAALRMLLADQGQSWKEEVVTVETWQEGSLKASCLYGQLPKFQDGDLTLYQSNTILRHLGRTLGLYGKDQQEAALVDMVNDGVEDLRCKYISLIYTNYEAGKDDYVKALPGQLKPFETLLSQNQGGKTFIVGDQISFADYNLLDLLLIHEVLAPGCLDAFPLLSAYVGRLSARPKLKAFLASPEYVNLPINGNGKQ
# Chain of UniProt Q8NEC7 (Q8NEC7 whole entry, looked up): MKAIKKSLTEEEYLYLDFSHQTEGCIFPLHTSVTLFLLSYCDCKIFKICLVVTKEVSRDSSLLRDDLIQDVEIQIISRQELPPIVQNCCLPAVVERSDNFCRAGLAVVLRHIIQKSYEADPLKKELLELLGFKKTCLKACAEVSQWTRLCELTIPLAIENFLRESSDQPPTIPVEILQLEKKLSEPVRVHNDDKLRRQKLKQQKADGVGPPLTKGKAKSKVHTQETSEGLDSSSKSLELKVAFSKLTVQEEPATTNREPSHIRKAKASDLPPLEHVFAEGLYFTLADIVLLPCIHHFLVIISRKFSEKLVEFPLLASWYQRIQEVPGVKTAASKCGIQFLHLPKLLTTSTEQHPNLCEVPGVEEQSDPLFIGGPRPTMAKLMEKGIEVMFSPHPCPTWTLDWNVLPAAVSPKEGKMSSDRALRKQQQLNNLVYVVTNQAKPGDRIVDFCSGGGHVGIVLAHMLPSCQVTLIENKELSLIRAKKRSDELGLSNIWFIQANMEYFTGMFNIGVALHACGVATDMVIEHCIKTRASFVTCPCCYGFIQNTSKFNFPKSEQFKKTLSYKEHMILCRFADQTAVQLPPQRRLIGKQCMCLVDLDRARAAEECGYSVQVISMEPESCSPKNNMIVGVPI
# Chain of UniProt Q92805 (Q92805 whole entry, looked up): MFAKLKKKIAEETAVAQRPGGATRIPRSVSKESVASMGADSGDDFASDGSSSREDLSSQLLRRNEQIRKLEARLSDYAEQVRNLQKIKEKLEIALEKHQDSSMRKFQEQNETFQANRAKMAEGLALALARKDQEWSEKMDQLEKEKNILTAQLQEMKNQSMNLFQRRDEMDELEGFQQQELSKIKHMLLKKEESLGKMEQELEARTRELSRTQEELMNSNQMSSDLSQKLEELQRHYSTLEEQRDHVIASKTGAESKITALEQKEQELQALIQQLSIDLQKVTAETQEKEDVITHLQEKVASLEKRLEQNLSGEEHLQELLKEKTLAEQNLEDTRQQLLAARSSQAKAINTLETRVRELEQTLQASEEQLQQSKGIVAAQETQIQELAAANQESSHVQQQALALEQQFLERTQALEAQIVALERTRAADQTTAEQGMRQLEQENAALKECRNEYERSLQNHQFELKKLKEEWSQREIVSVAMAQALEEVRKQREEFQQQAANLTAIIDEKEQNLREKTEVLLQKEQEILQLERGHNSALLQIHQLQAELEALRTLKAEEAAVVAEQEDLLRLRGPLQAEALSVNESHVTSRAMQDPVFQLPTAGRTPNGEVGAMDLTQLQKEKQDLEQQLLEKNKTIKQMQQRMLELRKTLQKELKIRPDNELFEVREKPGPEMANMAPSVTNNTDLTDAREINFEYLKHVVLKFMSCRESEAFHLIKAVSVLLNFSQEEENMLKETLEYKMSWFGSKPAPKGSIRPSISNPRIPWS
# Chain of UniProt P41229 (P41229 whole entry, looked up): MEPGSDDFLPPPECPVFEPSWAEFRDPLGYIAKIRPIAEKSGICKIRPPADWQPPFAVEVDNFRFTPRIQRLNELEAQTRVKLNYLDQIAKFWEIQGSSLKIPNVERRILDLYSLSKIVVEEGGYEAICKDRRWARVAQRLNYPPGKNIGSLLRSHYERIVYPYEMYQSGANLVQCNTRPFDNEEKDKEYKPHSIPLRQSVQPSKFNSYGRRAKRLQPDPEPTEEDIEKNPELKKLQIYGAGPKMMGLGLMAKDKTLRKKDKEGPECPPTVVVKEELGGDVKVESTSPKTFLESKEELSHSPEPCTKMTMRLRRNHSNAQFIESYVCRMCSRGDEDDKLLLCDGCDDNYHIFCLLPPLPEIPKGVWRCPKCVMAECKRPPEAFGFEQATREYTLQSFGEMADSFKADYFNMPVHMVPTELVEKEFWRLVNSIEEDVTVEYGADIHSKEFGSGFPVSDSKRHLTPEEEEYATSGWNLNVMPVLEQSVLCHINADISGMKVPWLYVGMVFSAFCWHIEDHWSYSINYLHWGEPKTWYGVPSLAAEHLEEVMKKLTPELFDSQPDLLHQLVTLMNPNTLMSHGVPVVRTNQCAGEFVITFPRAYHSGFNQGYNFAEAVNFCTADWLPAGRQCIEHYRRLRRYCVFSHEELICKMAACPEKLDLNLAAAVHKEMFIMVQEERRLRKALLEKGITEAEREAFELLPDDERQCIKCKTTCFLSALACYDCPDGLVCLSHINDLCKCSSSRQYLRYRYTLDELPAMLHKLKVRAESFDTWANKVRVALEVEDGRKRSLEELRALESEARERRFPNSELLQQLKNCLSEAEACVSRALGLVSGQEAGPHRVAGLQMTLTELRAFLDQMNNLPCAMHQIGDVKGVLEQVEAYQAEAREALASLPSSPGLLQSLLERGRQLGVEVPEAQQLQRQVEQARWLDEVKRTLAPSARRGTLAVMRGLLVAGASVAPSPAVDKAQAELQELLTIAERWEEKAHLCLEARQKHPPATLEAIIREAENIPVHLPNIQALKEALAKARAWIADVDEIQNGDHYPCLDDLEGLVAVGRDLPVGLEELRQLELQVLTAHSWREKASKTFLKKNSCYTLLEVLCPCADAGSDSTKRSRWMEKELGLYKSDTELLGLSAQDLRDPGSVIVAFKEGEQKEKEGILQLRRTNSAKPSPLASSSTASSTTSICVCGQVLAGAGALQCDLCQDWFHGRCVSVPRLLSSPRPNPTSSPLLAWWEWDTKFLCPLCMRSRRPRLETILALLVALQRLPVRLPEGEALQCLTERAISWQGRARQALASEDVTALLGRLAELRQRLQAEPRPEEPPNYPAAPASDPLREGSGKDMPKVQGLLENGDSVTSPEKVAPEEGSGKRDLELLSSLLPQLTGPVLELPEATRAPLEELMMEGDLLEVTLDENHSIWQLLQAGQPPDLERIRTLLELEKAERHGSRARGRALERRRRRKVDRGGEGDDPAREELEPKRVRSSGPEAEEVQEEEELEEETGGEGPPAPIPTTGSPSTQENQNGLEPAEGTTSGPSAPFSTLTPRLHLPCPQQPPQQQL
# Chain of UniProt P09429 (P09429 whole entry, looked up): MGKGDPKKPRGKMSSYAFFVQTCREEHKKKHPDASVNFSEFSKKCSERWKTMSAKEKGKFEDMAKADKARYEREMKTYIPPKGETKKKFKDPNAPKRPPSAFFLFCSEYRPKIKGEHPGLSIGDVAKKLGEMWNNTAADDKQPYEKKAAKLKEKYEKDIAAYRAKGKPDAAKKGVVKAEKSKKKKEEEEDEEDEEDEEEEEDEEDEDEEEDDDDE
row,Target,log2 fold change
1,HMGB1 (UniProt P09429),-0.024
2,IGF2BP2 (UniProt Q9Y6M1),-0.016
3,GNB1 (UniProt P62873),0.026
4,IRAK1 (UniProt P51617),-0.073
5,GRK6 isoform 2 (UniProt P43250),0.001
6,ICAM2 (UniProt P13598),-0.016
7,IMMT (UniProt C9J406),-0.084
8,GUSB (UniProt P08236),0.021
9,HSPA14 (UniProt Q0VDF9),-0.022
10,HNRNPH2 (UniProt P55795),-0.008
11,HDAC6 (UniProt Q9UBN7),-0.039
12,HSP90AA4P (UniProt Q58FG1),0.026
13,KHK isoform 2 (UniProt P50053),0.035
14,GTF3C3 (UniProt Q9Y5Q9),-0.007
15,H4C1 (UniProt P62805),0.043
16,HSPB1 (UniProt P04792),0.019
17,GNL3 (UniProt Q9BVP2),0.017
18,KDM5C (UniProt P41229),0.039

row,Target,log2 fold change
1,GOLGA1 (UniProt Q92805),0.048
2,KATNBL1 (UniProt Q9H079),0.111
3,HNRNPM (UniProt P52272),-0.008
4,HEATR3 (UniProt Q7Z4Q2),-0.03
5,HNRNPUL1 (UniProt Q9BUJ2),-0.02
6,HDGFL2 isoform 2 (UniProt Q7Z4V5),0.02
7,HNRNPLL (UniProt Q8WVV9),0.009
8,HDAC3 (UniProt O15379),-0.016
9,IMPDH1 isoform 6 (UniProt P20839),0.029
10,HDHD5 (UniProt Q9BXW7),0.018
11,KDM6A (UniProt O15550),0.026
12,ILKAP (UniProt Q9H0C8),-0.05
13,IRF2BPL (UniProt Q9H1B7),-0.018
14,GSTP1 (UniProt P09211),-0.011
15,GLUL (UniProt P15104),0.008
16,GSE1 (UniProt Q14687),0.029
17,GSTCD (UniProt Q8NEC7),-0.025
18,HMGN4 (UniProt O00479),-0.095
